PubChem BioAssay (NCATS)
Records with an inconclusive call do not appear. The source made the active and inactive calls. Calls come from the whole dose curve; as a rule, active = well fitted cell-killing curve with a large enough effect; inconclusive = small, poorly fitted or top-dose-only effect, or effect the other way; inactive = no such curve, though single readings can be large or run the other way.

What was measured:
[1] = Quantitative High-Throughput drug screen in 47 multiple myeloma cell lines against the NCATS MIPE library collection: FR4_PLB cell viability assay (AID 1918924; note: nearly all actives have a fitted effect of over 35% in size; note: potency is the fitted concentration of half-maximal effect)
Procedure, shortened: (§1)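 Viability readout: CellTiter-Glo luminescence following 5 min room-temperature incubation with reagent. Prior exposure: 48 h, 37C, humidified 5% CO2, 500 cells per well.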

[2] = Quantitative High-Throughput drug screen in 47 multiple myeloma cell lines against the NCATS MIPE library collection: Delta47_JCRB cell viability assay (AID 1918925; note: nearly all actives have a fitted effect of over 45% in size; note: potency is the fitted concentration of half-maximal effect)
Procedure, shortened: (§2)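 Luminescent ATP measurement with CellTiter-Glo gives viability, scaled between DMSO-only wells (100%) and media-only wells (0%). Cells, 500 per well, faced library compounds for 48 hours at 37C.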

[3] = Quantitative High-Throughput drug screen in 47 multiple myeloma cell lines against the NCATS MIPE library collection: AMO1_DSMZ cell viability assay (AID 1918927; note: nearly all actives have a fitted effect of over 30% in size; note: potency is the fitted concentration of half-maximal effect)
Procedure, shortened: as §2

[4] = Quantitative High-Throughput drug screen in 47 multiple myeloma cell lines against the NCATS MIPE library collection: ARD_JJKsccE7 cell viability assay (AID 1918929; note: potency is the fitted concentration of half-maximal effect)
Procedure, shortened: as §2

[5] = Quantitative High-Throughput drug screen in 47 multiple myeloma cell lines against the NCATS MIPE library collection: KMM1_JCRB cell viability assay (AID 1918960); note: nearly all actives have a fitted effect of over 30% in size; note: potency is the fitted concentration of half-maximal effect
Procedure, shortened: (§3)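 Myeloma cells at 500 per well in 1536-well format treated with MIPE 4.0 library by pin transfer for 48 h at 37C, 5% CO2. Viability from ATP luminescence (CellTiter-Glo), normalized to DMSO (100%) and media-only (0%) wells.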

[6] = Quantitative High-Throughput drug screen in 47 multiple myeloma cell lines against the NCATS MIPE library collection: EJM_DSMZ cell viability assay (AID 1918926; note: nearly all actives have a fitted effect of over 30% in size)
Procedure, shortened: as §2

[7] = Quantitative High-Throughput drug screen in 47 multiple myeloma cell lines against the NCATS MIPE library collection: ARP1_JJKsccF8 cell viability assay (AID 1918928; note: nearly all actives have a fitted effect of over 40% in size; note: potency is the fitted concentration of half-maximal effect)
Procedure, shortened: as §3

[8] = Quantitative High-Throughput drug screen in 47 multiple myeloma cell lines against the NCATS MIPE library collection: Karpas620_DSMZ cell viability assay (AID 1918959); note: nearly all actives have a fitted effect of over 30% in size; note: potency is the fitted concentration of half-maximal effect
Procedure, shortened: as §1

Measured: Potency

O=C(c1ccc(OCCN2CCCCC2)cc1)c1c(-c2ccc(O)cc2)sc2cc(O)ccc12
active: [1] 26.4 µM | [2] 23.5 µM | [3] 20.9 µM | [4] 26.4 µM | [5] 20.9 µM

CS(=O)(=O)Nc1ccc([N+](=O)[O-])cc1Oc1ccccc1
inactive: [1] | [2] | [6] | [5]
active: [7] 11.8 µM

Cc1cnc(C(=O)NCCc2ccc(S(=O)(=O)NC(=O)NC3CCCCC3)cc2)cn1
active: [7] 18.7 µM | [5] 18.7 µM
inactive: [3] | [4] | [8]

CCc1cccc2c3c([nH]c12)C(CC)(CC(=O)O)OCC3 (centres undefined)
not listed: [1]
inactive: all other assays above

CN1C(C(=O)Nc2ccccn2)=C(O)c2ccccc2S1(=O)=O
inactive: [6] | [7] | [4] | [5]

COc1cc2nc(N3CCN(C(=O)c4ccco4)CC3)nc(N)c2cc1OC
active: [2] 10.5 µM | [7] 26.4 µM | [4] 9.35 µM | [8] 5.26 µM | [5] 9.35 µM

O=c1[nH]cc(F)c(=O)[nH]1
inactive: [6]
active: [7] 1.87 µM | [5] 10.5 µM

NCCCCCC(=O)O
inactive: [6] | [4] | [8] | [5]

CC12CC3CC(C)(C1)CC(N)(C3)C2
inactive: [7] | [4]

OCCN(CCO)c1nc(N2CCCCC2)c2nc(N(CCO)CCO)nc(N3CCCCC3)c2n1
active: [2] 23.5 µM

C[C@](N)(Cc1ccc(O)c(O)c1)C(=O)O
inactive: [1] | [4] | [8]
